Measurements reported in PubChem BioAssay (NCI).
Where “and” joins values, the source holds several entries; their conditions need not be identical. Equal entries are not always repeated. The panel holds about 83,000 compounds, 20% with a hit somewhere; the sample as a whole holds those more often.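 Interpretation: 100, growth as untreated; towards 0, rising growth inhibition; 0, no net growth; 0 to -100, cell death. Compounds scoring below 10 were considered active.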 A number with no mark means an inactive call. Calls of active or inactive are those of the source.

Each molecule was assayed on MDA-MB-468 breast (assay: NCI-60 one-dose screen, 48 h (100 = growth as untreated, 0 = no growth, -100 = all killed)). Conditions: 10 µM unless noted.

SMILES | growth
COc1cc(/C=C/C(=O)c2c(C)nc3ccccc3c2/C=C/c2ccccc2)cc(OC)c1OC | 7.7% (active)
COC1OC(COC(C)=O)C(OC(C)=O)C(OC(C)=O)C1OC(C)=O (stereo not given) | 108%
O=C(c1ccccc1)c1ccc(Oc2ccc([N+](=O)[O-])cc2[N+](=O)[O-])cc1 | 5.3% (active)
CCCCCCN(CCCCCC)CCC(=O)Nc1ccc(S(=O)(=O)c2ccc(NC(=O)CCN(CCCCCC)CCCCCC)cc2)cc1 | 92.9%
COc1ccc(-c2nn(C(=O)NCCN(C)C)cc2-c2ccncc2)cc1Cl | 4.11% (active)
Cc1cc(N2CCCC2)nc(N(CCCNc2ccnc3cc(Cl)ccc23)Cc2ccc3c(c2)OCO3)n1 | -47.4% (active)
CC(=O)OCCO | 98.6%
COc1cc(CNC(=O)Cc2ccccc2[N+](=O)[O-])ccc1OCC(=O)NO | 98.7%
COc1cc(-c2nn(-c3cccc(NC(=O)c4ccc(Cl)c(C(F)(F)F)c4)c3)cc2-c2ccncc2)ccc1Cl | 54.4%
Cc1ccccc1-c1cc(Cc2ccccc2O)c(=O)[nH]n1 | 170%
Nc1cc(-c2c[nH]c3ccc(F)cc23)nc2cc(-c3c[nH]c4ccc(F)cc34)nn12 | 115%
O=C(/C=C1\C=CN(CCCCCCF)c2ccccc21)n1ccc2ccccc21 | 84.9%
CC(=O)CC(C)(C)c1ccc(Cl)cc1 | 90.4%
C#CCOc1ccc(/C=N\Nc2nc(-c3ccc(C)cc3)cs2)cc1OC | 70.7%
O=C(O)c1ccccc1Cc1ccc2c(c1)CCCC2 | 99.6%
CC(C)(N)COS(=O)(=O)O | 107%
CN1C(=O)/C(=C/c2ccc(C(=O)Nc3ncc(Cc4ccc(F)cc4)s3)cc2)SC1=S | 25.2%
COc1ccc(/C=N/NC(=O)CSc2nc(-c3cnccn3)cc(-c3cccs3)c2C#N)cc1OC | 65.3%
C=CCN=C(N)SCCCCCCSC(N)=NCC=C | 84.7%
O=C1c2c(c3c4cccnc4[nH]c3c3ccc4ccccc4c23)C(=O)N1CCN1CCCCC1 | 29.4%

SMILES | growth
O=C1Nc2ccccc2/C1=C\c1ccccc1O | 67.4%
CC(C)C1CCC(C)C(C2(C#N)C(N)=NC(N)=C2C#N)C1=O (stereo not given) | 107%
COc1cc(OCc2cccc(-c3ccccc3)c2C)cc(OC)c1CN1CCCCC1C(=O)NCCOCCOCCN (stereo not given) | 30%
CCCO/N=C/c1ccccn1 | 115% and 120%
CCOc1cc2ncc(C#N)c(Nc3ccc(OCc4cccc(F)c4)c(Cl)c3)c2cc1NC(=O)CCCCC1CCSS1 (stereo not given) | 70.4%
Cc1c(O)ccc(SC#N)c1C | 112%
NCCNc1nc2ccccc2c2c(=O)c3cc(F)cc(Cl)c3sc12 | -12.5% (active)
O=C(NCCNc1nccc(-c2c(-c3cccc(F)c3)nc3sccn23)n1)c1ccc(Cl)cc1 | 67.8%
CC(=NCc1ccccc1)c1ccc(O)cc1O | 118%
COC(CCP(=O)(c1ccccc1)c1ccccc1)(C(=O)c1ccccc1)c1ccccc1 (stereo not given) | 54.7%
CC(C(=O)O)n1cc(C#N)c(=O)[nH]c1=O (stereo not given) | 103% and 107%
C1CN(SSN2CCOCC2)CCO1 | -66.4% [100 µM] (active)
CCSc1oc(C)nc1[P+](c1ccccc1)(c1ccccc1)c1ccccc1 | -20.3% (active)
C=C(C)[C@@H]1CC[C@]2(C(=O)O)CC[C@]3(C)[C@H](CC[C@@H]4[C@@]5(C)C/C(=C/c6ccccn6)C(=O)C(C)(C)[C@@H]5CC[C@]43C)[C@@H]12 | 9.64% (active)
COc1ccc(/C=C(\C#N)C(=O)Nc2cccc(Nc3nc(SC)nc(-c4cccc([N+](=O)[O-])c4)c3C#N)c2)cc1OC | 106%
Cc1cc(O)ccc1C1=NN(c2ccc(S(C)(=O)=O)cc2)C(=O)CC1 | 103%
O=C1CCC(C(=O)N/N=C/c2cc(F)ccc2F)N1 (stereo not given) | 111%
Fc1ccc(-c2nc(-c3ccc(-c4nc5ccc(F)cc5[nH]4)cc3)no2)cc1 | 56.2%
Cc1cccc(Cc2cnc(NC(=O)c3ccc4nnsc4c3)s2)c1 | 94.8%
C/C(=N\Nc1ccc([N+](=O)[O-])cc1[N+](=O)[O-])c1ccc(Br)cc1 | 108%
